SRC2 inh: human SRC2 (NCOA2) inhibition | Q15596 | HEK293 GAL4-SRC2 luciferase reporter, luminescence | inhibition, % at 9 µM | actives 0.17% (n = 370,000) | AID 651957;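 active = inhibition above the mean inhibition of all tested compounds plus 3 SD, set per campaign, cut at about 52% in these data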
NCOA1 inh: inhibitors of human steroid receptor coactivator 1 (SRC1); HEK293 GAL4-SRC1 luciferase reporter, luminescence; inhibition, % at 3.6 µM; AID 588354; actives 0.12% (n = 360,000); Q15788;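 active = inhibition above the campaign mean plus 3 SD, with each screening campaign given its own cutoff, cut at about 60% in these data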
Target sequence (Q15788 whole entry, looked up, the tested form may be a part): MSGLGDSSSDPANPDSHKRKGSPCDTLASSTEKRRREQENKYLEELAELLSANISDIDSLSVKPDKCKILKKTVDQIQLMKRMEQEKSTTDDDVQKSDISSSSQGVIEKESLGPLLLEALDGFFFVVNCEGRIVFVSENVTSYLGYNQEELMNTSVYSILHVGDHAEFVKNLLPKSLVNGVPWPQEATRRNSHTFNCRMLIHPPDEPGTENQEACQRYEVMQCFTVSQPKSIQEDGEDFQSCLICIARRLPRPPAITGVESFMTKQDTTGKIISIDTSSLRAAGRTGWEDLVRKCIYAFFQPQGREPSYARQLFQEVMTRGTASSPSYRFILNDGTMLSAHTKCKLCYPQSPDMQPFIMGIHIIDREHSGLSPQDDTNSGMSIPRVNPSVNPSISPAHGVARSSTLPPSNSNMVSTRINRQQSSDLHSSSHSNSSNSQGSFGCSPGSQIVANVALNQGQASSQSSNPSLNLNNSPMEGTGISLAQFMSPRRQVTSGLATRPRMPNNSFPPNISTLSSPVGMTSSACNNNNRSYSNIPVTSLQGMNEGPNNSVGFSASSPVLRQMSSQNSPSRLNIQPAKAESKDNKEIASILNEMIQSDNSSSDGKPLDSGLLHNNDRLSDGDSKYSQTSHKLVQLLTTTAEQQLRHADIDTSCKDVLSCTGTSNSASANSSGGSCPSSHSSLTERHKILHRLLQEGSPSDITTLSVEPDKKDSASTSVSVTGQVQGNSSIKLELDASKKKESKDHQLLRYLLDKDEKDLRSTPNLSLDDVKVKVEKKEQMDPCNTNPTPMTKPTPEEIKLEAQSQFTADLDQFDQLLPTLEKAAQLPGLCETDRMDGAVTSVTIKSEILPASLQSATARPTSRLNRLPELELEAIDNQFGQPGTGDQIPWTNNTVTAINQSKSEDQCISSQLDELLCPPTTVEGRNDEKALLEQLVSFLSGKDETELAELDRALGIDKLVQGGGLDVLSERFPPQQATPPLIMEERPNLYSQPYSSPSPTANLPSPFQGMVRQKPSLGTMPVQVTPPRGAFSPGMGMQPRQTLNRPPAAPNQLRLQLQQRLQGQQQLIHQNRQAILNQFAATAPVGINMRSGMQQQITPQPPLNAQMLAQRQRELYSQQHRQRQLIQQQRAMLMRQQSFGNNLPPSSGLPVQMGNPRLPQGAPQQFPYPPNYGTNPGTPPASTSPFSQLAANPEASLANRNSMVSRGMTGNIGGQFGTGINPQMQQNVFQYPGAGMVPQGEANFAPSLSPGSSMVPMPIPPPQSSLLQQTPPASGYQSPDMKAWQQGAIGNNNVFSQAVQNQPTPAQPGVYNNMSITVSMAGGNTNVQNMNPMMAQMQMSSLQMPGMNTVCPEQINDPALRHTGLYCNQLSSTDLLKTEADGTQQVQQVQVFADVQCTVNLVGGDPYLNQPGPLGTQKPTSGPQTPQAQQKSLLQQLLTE
GalR3 antag: human GalR3 antagonism; O60755; HEK293 GalR3-CNG cAMP membrane potential fluorescence; galR3 body fused to GalR1 C-terminus; actives 0.44% (n = 360,000); AID 651719; inhibition, % at 3 µM;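 active = inhibition above the screen-wide average plus 3 SD, cut at about 13% in these data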;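 also: forskolin and galanin both at EC90 stimulate the cells; cAMP rise reported by CNG channel membrane potential dye signal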
NR5A2 inv ag: suppresses constitutive activity of human LRH-1; O00482; HEK293T StAR-luciferase reporter, LRH-1 transfected, 24 h; inhibition, % at 3.6 µM; actives 0.13% (n = 360,000); AID 602396;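 active = inhibition above the mean inhibition of all tested compounds plus 3 SD, cut at about 73% in these data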
NR2F2 inh: NR2F2 (human) inhibition, primary screen; HEK293T NGFI-A luciferase reporter, luminescence; inhibition, % at 8.6 µM; actives 0.7% (n = 370,000);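 active = inhibition above a per-plate cutoff, mean inhibition of test wells between control levels plus 3 SD, cut at about 38% in these data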;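 also: cells cotransfected with COUP-TFII expression vector driving the NGFI-A reporter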
SRC3 inh: inhibitors of human steroid receptor coactivator 3 (SRC3); Q9Y6Q9; HEK293 GAL4-SRC3 luciferase reporter, luminescence; inhibition, % at 3.6 µM; actives 0.17% (n = 360,000); AID 588352;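 active = inhibition above a per-campaign cutoff, the mean of all compounds plus 3 SD, cut at about 60% in these data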;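 also: higher means less SRC3-driven luciferase light from the GAL4 reporter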
A number is an active result; . = inactive; / = no result given. Rows were chosen to be rich in hits. Some 1.1% of all compounds tested hit in one or more screens of this group.

SMILES	SRC2 inh	NCOA1 inh	GalR3 antag	NR5A2 inv ag	NR2F2 inh	SRC3 inh
CC1CCN(C(=O)c2ccc3c(c2NCCO)C(=O)c2ccccc2C3=O)CC1	.	.	.	.	.	.
C[C@@H]1OCN(C)[C@H]2C[C@H]3c4[nH]c5cccc(-c6ccccc6)c5c4CCN3C[C@@H]12	.	/	/	/	.	/
CCCCCCCCCn1c2c(c(=N)c3c1CCC3)CCC2	/	71	/	97	/	81
COC(=O)/C(=C\c1ccc(O)cc1)c1nc2ccccc2[nH]1	.	.	.	.	.	.
COc1ccc(NC(=O)C2(C)Cc3c(-c4cccc(C(F)(F)F)c4)ccnc3O2)cn1 (stereo unspecified)	71.3	.	.	.	.	.
Nc1c(C(=O)N/N=C/c2ccc(Cl)cc2)cnn1-c1ccccc1	.	.	.	.	.	.
CC1=NN(c2nc3ccccc3[nH]2)C(=O)C1Cc1ccccc1 (stereo unspecified)	/	.	/	81.2	/	74.6
C[C@@H](C(=O)Nc1ccc2c(c1)OCCO2)n1c(=O)[nH]c2ccccc2c1=O	.	.	.	.	.	67
COc1cc(/C=N/NC(=O)c2cncc(Br)c2)cc([N+](=O)[O-])c1O	.	.	25	.	.	.
COc1ccc(C2C(O)C(c3c[nH]c4ccccc34)=NN2C(=O)CCl)cc1 (stereo unspecified)	72.7	.	.	.	.	.
Cc1ccc2[nH]c3c(N4CCN(Cc5ccccc5)CC4)ncnc3c2c1	.	.	.	.	.	.
Cc1ccnc(NC(=O)CCCOc2cc(=O)n(C)c3ccccc23)c1	.	.	.	74	.	.
COc1cccc(CNC(=O)[C@H]2CCCN2C(=O)[C@H]2CCCN2C(=O)c2ccccc2C(F)(F)F)c1	.	/	.	/	.	/
CN1C/C(=C/c2ccncc2)C(=O)/C(=C/c2ccncc2)C1	.	.	.	.	.	.
O=C(CSc1nnc(-c2cccnc2)n1-c1ccccc1)Nc1ccc(OCc2ccccc2)cc1	.	/	/	/	.	/
COc1ccccc1-c1ncn(Cc2cccc(-c3ccccc3)c2)c1CC(C)C	.	/	.	.	.	/
Cn1c(=O)c2cc(NC(=O)CCc3ccc(O)cc3)ccc2n1Cc1cccc(C(F)(F)F)c1	.	.	.	73.7	.	.
Oc1ccc(N=Nc2ccc3c(c2)OCCO3)c2ncccc12	57	.	.	.	.	.
O=C(Nc1cccc(C(=O)NC2CC2)c1)c1ccc(Cl)c(S(=O)(=O)N2CCOCC2)c1	.	.	.	.	.	.
Clc1ccc(CSc2nnc(Cn3cnc4ccccc43)o2)cc1	.	.	33.0	.	62.8	.
CCCNC(=O)c1cc2c(c(-c3cccc(-c4ccccc4F)c3)n1)[C@H](CCO)N(C(=O)CC1CC1)C2	.	/	.	.	.	/
COc1ccc(Cl)cc1C(=O)Nc1nc2ccccc2[nH]1	54.3	.	.	.	.	.
Cc1ccc(NC(=O)c2cccnc2)cc1S(=O)(=O)N1CCOCC1	.	.	.	.	.	.
O=C(CSc1nc(-c2cccs2)cc(C(F)(F)F)n1)Nc1cc(OCC(F)(F)C(F)F)cc([N+](=O)[O-])c1	.	75.7	.	.	.	.
COc1cc(O)c(C(CC(=O)N2CCCC(C)C2)c2ccccc2)c(OC)c1 (stereo unspecified)	/	/	/	/	.	/
SMILES	SRC2 inh	NCOA1 inh	GalR3 antag	NR5A2 inv ag	NR2F2 inh	SRC3 inh
Cc1cc(C)nc(SCc2ccc(C(=O)N/N=C/c3cccc(O)c3O)cc2)n1	.	.	.	.	.	66
CC(C)c1ccc(OCC(=O)NC2CC(C)(C)NC(C)(C)C2)c(Br)c1	.	.	.	.	.	.
Cc1cc(C(=O)COc2cccnc2[N+](=O)[O-])c(C)n1-c1ccccc1	.	69	.	.	.	66
COc1ccc(S(=O)(=O)N2CCOCC2)cc1NC(=O)CCNC(=O)c1ccc([N+](=O)[O-])cc1	.	.	.	82	.	.
CC(=O)Nc1ccc(NC(=O)c2nc(S(=O)(=O)Cc3cccc(C)c3)ncc2Cl)cc1	83	.	.	.	.	.
CCCN1CCCCC(NC(=O)c2ccc(-c3ccccc3)cc2)C1=O (stereo unspecified)	.	/	.	/	.	/
CCCC(=O)NC(c1ccc(OC)cc1)c1ccc2cccnc2c1O (stereo unspecified)	.	.	.	.	.	62
CCOc1ccc(-c2nnn(CC(=O)NCc3ccco3)n2)cc1	.	.	.	.	.	.
NCC(=O)Nc1ccc(Cl)cc1C(=O)c1ccc[nH]1	56	.	.	.	.	.
CC(=O)c1ccc(N2CCN(S(=O)(=O)c3ccc4c5c3CC(=O)N5CC(C)S4)CC2)cc1 (stereo unspecified)	/	.	/	.	/	.
O=C1[C@@H](C2CC2)[C@@H]2c3ccccc3C=NN2[C@@H]2c3ccccc3C=NN12	.	/	/	/	.	/
C[C@@H](C(=O)Nc1ccc2c(c1)OCO2)n1c(=O)[nH]c2ccccc2c1=O	.	.	.	.	.	.

Screening data from PubChem.
